PGK inhibitor: inhibitors of T. brucei phosphoglycerate kinase; AID 602233; 0.043% of 380,000 active; P07378; Potency, µM (doses to about 57.5 µM), without a hit: top-dose activity change, negative = inhibition, hits mostly inhibitors; PGK/GAPDH coupled, Kinase-Glo luminescence, 60 min; note: potency is the fitted concentration of half-maximal effect; nearly all actives have a fitted effect of over 60% in size
Target sequence (P07378 whole entry, looked up): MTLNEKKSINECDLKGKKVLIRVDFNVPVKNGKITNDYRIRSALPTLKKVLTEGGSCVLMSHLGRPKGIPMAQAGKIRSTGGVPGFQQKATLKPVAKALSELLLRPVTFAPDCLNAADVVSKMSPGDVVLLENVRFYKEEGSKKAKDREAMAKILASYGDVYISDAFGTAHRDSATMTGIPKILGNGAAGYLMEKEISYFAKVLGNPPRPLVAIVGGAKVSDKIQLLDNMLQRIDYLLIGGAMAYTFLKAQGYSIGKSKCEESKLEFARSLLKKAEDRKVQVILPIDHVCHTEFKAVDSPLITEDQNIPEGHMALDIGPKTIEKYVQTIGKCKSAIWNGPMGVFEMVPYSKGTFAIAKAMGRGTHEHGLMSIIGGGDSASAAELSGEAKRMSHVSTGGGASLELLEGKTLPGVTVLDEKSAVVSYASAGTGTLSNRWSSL
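Luminescent ATP detection (Kinase-Glo Plus) follows a 60-minute room-temperature incubation, with wells lacking PGK as controls. Buffer: 100 mM TEA (pH 7.6), 5 mM MgCl2, 0.01% Tween-20. Coupling enzyme GAPDH (100 nM final) supplies unstable 1,3-BPG in-well.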
PI5P4K alpha inh: PI5P4K alpha (human) kinase inhibition; P48426; PI5P4Kalpha enzyme, ADP-Glo luminescence, 60 min; stronger effect = lower value; max response, %; 1.2% of 330,000 active; active = max response of -50% or lower; inconclusive = between -30% and -50%; inactive = -30% or higher; note: value at the top dose of about 77 µM
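Single end-point luminescence (ADP-Glo) quantified ADP from PI5P4Kalpha turnover; ATP 5 microM final, 1 h at RT, 0.1% CHAPS and 0.28 mM EGTA in HEPES pH 7.4.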
Tb PFK block: inhibitors of T. brucei phosphofructokinase; T. brucei PFK, ADP-Glo luminescence; Potency, µM (series often up to 57.5 µM), without a hit: at the top dose activity, negative = inhibition, actives largely listed as inhibitors; 0.17% of 330,000 active; AID 485367;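 note: potency is the fitted concentration of half-maximal effect; 0% = uninhibited 1x PFK enzyme wells and -100% = no-enzyme wells; nearly all actives have a fitted effect of over 60% in size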
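In TEA buffer at pH 8.0 with 5 mM MgCl2, enzyme (1.25 nM) converted F6P (0.5 mM) and ATP (0.1 mM) for 45 min at room temperature. ADP product was read by luciferase luminescence.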
Pin1 inhibitor: human Pin1 inhibition | Q13526 | Pin1 FP peptide displacement, HiFluor488, 10 min | Potency, µM (series often up to 115 µM), for the others: at the highest dose activity, negative = inhibition, actives largely listed as inhibitors | 0.009% of 390,000 active | AID 504891; active = well fitted inhibition curve with a large enough effect in the polarisation, with a control signal flat, not every such curve was filed as active; inconclusive = small, poorly fitted or top-dose-only effect, or effect the other way, or a change in a side signal; inactive = no such curve, though single readings can be large or run the other way; the % refers to the polarisation; note: potency is the fitted concentration of half-maximal effect
PI4K2A block: inhibitors of human PI4K2A; 0.13% of 420,000 active; purified PI4K2A, ADP-Glo luminescence, 1 h; stronger effect = lower value; activity change, negative = inhibition, % at 76.9 µM; in the data active = activity change below about -50%; inconclusive = mostly about -30% to -49%;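 note: -100% = wells without enzyme as full effect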
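In this quantitative HTS, ADP production by PI4K2A was quantified luminescently after 1 h at ambient temperature; 100 microM adenosine served as plate-quality control.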
Numbers without * were called inactive; [ ] = dose if it differs, or a comment. The entries come from a sample that favours hits as a whole. Unless noted, calls come from the whole dose curve; as a rule, active = well fitted curve in the direction sought with a large enough effect; inconclusive = small, poorly fitted or top-dose-only effect, or another doubt; inactive = no such curve, though single readings can be large; an effect the other way counts as inactive or inconclusive. Unless noted, % is set by controls: 0 for no effect and ±100 for the full control effect.

COc1ccc2[nH]c3c(c2c1)CCN[C@]31C(=O)N(C)c2ccc(Br)cc21 was read as PI4K2A block 3.
`CC(=O)c1ccc(OCc2c(-c3ccccc3)nnn2CC(=O)NS(=O)(=O)c2ccc(C)cc2)cc1` gave PI5P4K alpha inh -6 and PI4K2A block -4.
For C#CCOCCOCCOCCNc1nc(N2CCN(C(=O)CCCCCCCCCCNC(=O)[C@@H](CCSC)n3cc(CCO)nn3)CC2)nc(N2CCN(C(=O)CCCCCCCCCCNC(=O)[C@H]([C@@H](C)CC)n3cc(CCCCN=C(N)N)nn3)CC2)n1 the results were PGK inhibitor 7%, PI5P4K alpha inh -73*, Tb PFK block inconclusive, Pin1 inhibitor inconclusive and PI4K2A block 2.
For O=C(NCc1nnc(-c2nc3ccccc3[nH]2)o1)C1CCCCC1 the results were Pin1 inhibitor -3%.
For NC(=S)N/N=C/c1ccc(-c2ccc([N+](=O)[O-])cc2)o1 the results were PGK inhibitor -12%, PI5P4K alpha inh -56*, Tb PFK block -1%, Pin1 inhibitor inconclusive and PI4K2A block -7.
CCCCCCCCCCCCCCC(O)C[N+](C)(CCO)CCO (stereo not drawn) was read as PGK inhibitor inactive, PI5P4K alpha inh -72*, Pin1 inhibitor 16% and PI4K2A block 0.
For Cn1cnnc1SCC(=O)Nc1ncc([N+](=O)[O-])s1 the results were PGK inhibitor inconclusive, PI5P4K alpha inh -50*, Tb PFK block -15%, Pin1 inhibitor -18% and PI4K2A block -7.
Screening COc1cc(/C=N/Nc2nc(=O)[nH]nc2C)cc([N+](=O)[O-])c1O returned PGK inhibitor -11%, PI5P4K alpha inh -52*, Tb PFK block 16%, Pin1 inhibitor -4% and PI4K2A block -6.
`CCO/C(C)=C1/SC(=S)NC1=O` gave PGK inhibitor -6%, PI5P4K alpha inh -63*, Tb PFK block 2%, Pin1 inhibitor inconclusive and PI4K2A block -2.
For CCc1cccc2c(C(=O)COC(=O)c3cccc(S(=O)(=O)N(C)C4CCCCC4)c3)c[nH]c12 the results were PGK inhibitor -9%, PI5P4K alpha inh -68*, Tb PFK block 0%, Pin1 inhibitor -3% and PI4K2A block 0.
For CCN(CC)c1ccc(/C=C2\C(=O)c3ccc(C(=O)O)cc3C2=O)cc1 the results were PGK inhibitor -22%, PI5P4K alpha inh -70*, Tb PFK block 2%, Pin1 inhibitor inconclusive and PI4K2A block -16.
For O=[N+]([O-])c1ccc(-c2c[nH]c(=S)[nH]2)cc1 the results were PGK inhibitor -15%, PI5P4K alpha inh -77*, Tb PFK block -2%, Pin1 inhibitor -12% and PI4K2A block -12.
Screening Cc1ccc(C)n1-c1ccc(C(=O)NN)cc1 returned PGK inhibitor -7%, PI5P4K alpha inh inconclusive, Tb PFK block 0%, Pin1 inhibitor inconclusive and PI4K2A block -82*.
For Cn1c2ccccc2c2ccc3c(c21)C(=O)C=CC3=O the results were PGK inhibitor -11%, PI5P4K alpha inh -72*, Pin1 inhibitor 35% and PI4K2A block -15.
Screening CC(C)(C)NC(=O)C(c1cc2ccccc2o1)n1c(=O)c(-c2ccco2)nc2ccccc21 (stereo not drawn) returned PI5P4K alpha inh -58* and PI4K2A block -6.
Cc1c(P(=S)(c2ccccc2)c2ccccc2)[n+]2ccccc2n1Cc1ccccc1 was read as Pin1 inhibitor 1%.
`OC1(c2ccc(Cl)cc2)CCNCC1` gave PI4K2A block 0.
COc1ccc(CC2CCN(c3ncnc4sccc34)CC2)cc1 was read as PI4K2A block -1.
Screening C#CCOCCOCCOCCNc1nc(N2CCN(C(=O)CCCCCCCCCCNC(=O)[C@@H](CCSC)n3cc(CCO)nn3)CC2)nc(N2CCN(C(=O)CCCCCCCCCCNC(=O)[C@H]([C@@H](C)CC)n3cc(CCCCCN)nn3)CC2)n1 returned PGK inhibitor 8%, PI5P4K alpha inh -54*, Tb PFK block inconclusive, Pin1 inhibitor 44% and PI4K2A block 0.
